{"source": "PubChem BioAssay", "note": "A number with no mark means an inactive call. Calls of active or inactive are those of the source. Rule as the data show it: active = fold change permeability below about 0.7 or above about 1.3; inactive = in between."}
{"assay": "compounds altering in vitro BBB leakiness – cell-based, FITC-avidin fluorescence, HTS, primary screen (AID 1963498); also: test concentration not given here", "settings": "brain endothelial barrier, actives lie on both sides"}
{"smiles": "Cn1cc(C2=C(c3ccc(Cl)cc3Cl)C(=O)NC2=O)c2ccccc21", "fold change permeability": "3.6 (active)"}
{"smiles": "N=C(N)c1ccc(-c2ccc(-c3ccc(C(=N)N)cc3)o2)cc1", "fold change permeability": "1.5 (active)"}
{"smiles": "Oc1ccc(O)cc1", "fold change permeability": "1.4 (active)"}
{"smiles": "NC[C@@H]1O[C@H](O[C@H]2[C@@H](O)[C@H](O[C@@H]3[C@@H](O)[C@H](N)C[C@H](N)[C@H]3O[C@H]3O[C@H](CO)[C@@H](O)[C@H](O)[C@H]3N)O[C@@H]2CO)[C@H](N)[C@@H](O)[C@@H]1O", "fold change permeability": 1}
{"smiles": "COc1cc2nc(N3CCCN(C)CC3)nc(NC3CCN(Cc4ccccc4)CC3)c2cc1OC", "fold change permeability": "2.2 (active)"}
{"smiles": "CC(C)C[C@H](NC(=O)[C@@H](O)[C@H](N)Cc1ccccc1)C(=O)O", "fold change permeability": 1}
{"smiles": "Cn1cnc2c1c(=O)[nH]c(=O)n2C", "fold change permeability": "1.3 (active)"}
{"smiles": "COc1cc2c(cc1O)[C@@H](Cc1ccc(O)c(Oc3ccc(C[C@@H]4c5cc(OC)c(OC)cc5CCN4C)cc3)c1)N(C)CC2", "fold change permeability": "1.6 (active)"}
{"smiles": "OC1(c2ccc(Cl)cc2)CCN(Cc2c[nH]c3ccccc23)CC1", "fold change permeability": "1.4 (active)"}
{"smiles": "Nc1ncnc2c1c(-c1ccc(Oc3ccccc3)cc1)cn2C1CCCC1", "fold change permeability": "1.6 (active)"}
{"smiles": "CC(Nc1nc(N2CCNCC2)nc2ccccc12)c1ccccc1", "note": "(centres undefined)", "fold change permeability": "2.4 (active)"}
{"smiles": "Cc1cccc(C)c1OCC(C)N", "note": "(centres undefined)", "fold change permeability": 0.8}
{"smiles": "O=C(O)C1(C(=O)O)CCC1.[NH2-].[NH2-].[Pt+2]", "fold change permeability": 0.8}
{"smiles": "Cc1ccccc1/C=C/C1=NCCN1", "fold change permeability": "0.7 (active)"}
{"smiles": "COc1cc([C@@H]2c3cc4c(cc3[C@@H](O[C@@H]3O[C@@H]5CO[C@@H](C)O[C@H]5[C@H](O)[C@H]3O)[C@H]3COC(=O)[C@H]23)OCO4)cc(OC)c1O", "fold change permeability": 0.9}
{"smiles": "COc1ccccc1N1CCN(CCCNc2cc(=O)n(C)c(=O)n2C)CC1", "fold change permeability": "1.4 (active)"}
{"smiles": "CC(=O)NCCc1c[nH]c2ccc(O)cc12", "fold change permeability": 1.1}
{"smiles": "CCCCN(CCCC)CC(O)c1cc(Cl)cc2c1-c1ccc(Cl)cc1/C2=C/c1ccc(Cl)cc1", "note": "(centres undefined)", "fold change permeability": 0.9}
{"smiles": "CN1CC[C@]2(CCN3CCc4c(oc5ccccc45)[C@@H]3C2)N(C)C1=O", "fold change permeability": 1.1}
{"smiles": "c1cnc2c(c1)ccc1cccnc12", "fold change permeability": 1.2}
{"smiles": "Oc1ccccc1-c1cc(-c2ccccc2F)[nH]n1", "fold change permeability": 1}
{"smiles": "CCCN[C@H]1CCc2nc(N)sc2C1", "fold change permeability": 1.1}
{"smiles": "N[C@@H](CC(=O)O)C(=O)O", "fold change permeability": 1}
{"smiles": "Nc1nc2c(cnn2CCc2ccccc2)c2nc(-c3ccco3)nn12", "fold change permeability": "0.7 (active)"}
{"smiles": "Nc1ccn([C@H]2CC[C@@H](CO)O2)c(=O)n1", "fold change permeability": 1}
{"smiles": "O=c1[nH]c(=S)[nH]c(-c2ccccc2)c1Cc1c(O)ccc2ccccc12", "fold change permeability": 0.8}
{"smiles": "C[n+]1cc2c3c(ccc2c2ccc4cc5c(cc4c21)OCO5)OCO3", "fold change permeability": "2.1 (active)"}
{"smiles": "NC(=NCc1ccccc1)NC(=O)c1nc(Cl)c(N)nc1N", "fold change permeability": 1}
{"smiles": "CCN(CC)C(=O)c1ccc(O)c(OC)c1", "fold change permeability": 0.8}
{"smiles": "CCOC(=O)[C@@H](N)Cc1ccc(O)c(O)c1", "fold change permeability": 0.9}
{"smiles": "Cc1ccc(C(=O)Nc2sc(Nc3ccccc3)nc2C(N)=O)cc1", "fold change permeability": "1.3 (active)"}
{"smiles": "O=C(c1ccccc1)c1ccc2n1CCC2C(=O)O", "note": "(centres undefined)", "fold change permeability": "2 (active)"}
{"smiles": "Nc1ncnc2c1ncn2[C@@H]1O[C@H](CO)[C@@H](O)[C@H]1O", "fold change permeability": 1}
{"smiles": "CCN(C)C(=O)Oc1cccc([C@H](C)N(C)C)c1", "fold change permeability": 1}
{"smiles": "C[C@H](N[C@@H](CCc1ccccc1)C(=O)O)C(=O)N1CCC[C@H]1C(=O)O", "fold change permeability": "0.6 (active)"}
{"smiles": "COc1nc(C)cnc1NS(=O)(=O)c1cccnc1-c1ccc(-c2nnco2)cc1", "fold change permeability": "1.4 (active)"}
{"smiles": "Nc1ncn([C@@H]2O[C@H](CO)[C@@H](O)[C@H]2O)c(=O)n1", "fold change permeability": 1.1}
{"smiles": "CC(C)(C)c1ccc(S(=O)(=O)/C=C/C#N)cc1", "fold change permeability": 1.2}
{"smiles": "CC(C)(C)NCC(O)COc1nsnc1N1CCOCC1", "note": "(centres undefined)", "fold change permeability": "1.4 (active)"}
